# Measurements reported in PubChem BioAssay.
# Several values for one entry are separate records, joined by “and”; a condition that tells them apart may be missing. Equal values may be shown once. Where a structure was tested more than once in an assay, its records may differ in their call. Activity calls are given as the source filed them. Unless noted, how the calls were made is not given here.
# Columns and labels:
# [1] = test system: Wnt5a (protein binding on small-molecule microarray); experiment: small molecules binding Wnt5a protein – biophysical, small-molecule microarray, 635/667 nm fluorescence, primary screen (AID 1142); conditions: 635 nm fluorescence, higher = more signal;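 further: fluorescence read at 667 nm with signal to noise per printed feature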
# [2] = ATP-based viability of Huh7 replicon cells – cell-based, CellTiter-Glo luminescence, basal, 48 h, cytotoxicity control for HCV replication inhibitor project, primary screen (AID 1143); conditions: higher = more signal, called active from +8 up or from −8 down;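 further: Huh7 hepatoma cells carrying a hepatitis C replication reporter with no stimulus; test concentration not given here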
# [3] = Pseudomonas biofilm growth suppression – PAO1 strain, BacTiter-Glo luminescence, LB-PBS, primary screen (AID 1144); conditions: P. aeruginosa PAO1 biofilm, 12 h, higher = more signal
# [4] = basal CRE-LacZ reporter activity in PC12 – cell-based, unstimulated, primary screen (AID 1145); conditions: no forskolin, luminescence, 4.5 h, higher = more signal, called active from +8 up or from −8 down
# [5] = forskolin-driven CRE-LacZ activity in PC12 – cell-based, CRE-LacZ reporter, forskolin-stimulated, primary screen (AID 1146); conditions: luminescence, 4.5 h, higher = more signal, called active from +8 up or from −8 down;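 further: PC12 cells with 6xCRE LacZ reporter stimulated by forskolin 10 µM; beta-galactosidase reporter signal reflecting CREB driven transcription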
# [6] = target: Streptavidin (Streptomyces avidinii) (UniProt P22629); experiment: compounds binding control protein streptavidin – biophysical, small-molecule microarray, 635/667 nm fluorescence, artefact control for SMM compound annotation, primary screen (AID 1147); conditions: higher = more signal;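 further: signal reflects streptavidin binding to arrayed compounds as a control protein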
# Sequence of Streptavidin (Streptomyces avidinii) (P22629 whole entry, looked up): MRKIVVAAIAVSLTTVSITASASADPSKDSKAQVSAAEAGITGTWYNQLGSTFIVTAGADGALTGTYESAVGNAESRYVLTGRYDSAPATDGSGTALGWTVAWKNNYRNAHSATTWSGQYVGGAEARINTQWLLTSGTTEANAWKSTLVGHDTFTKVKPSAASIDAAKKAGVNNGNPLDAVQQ
# [7] = probe aInhba binding on compound microarray – biochemical, small-molecule microarray, 635/667 nm fluorescence, primary screen (AID 1148); conditions: higher = more signal;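 further: score merges 667nm spot fluorescence with signal-to-noise for antibody binding to printed compounds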
# Torsin-1A (Homo sapiens) [8] = target: Torsin-1A (Homo sapiens) (UniProt O14656); experiment: TOR1A wild-type binding on microarray – cell lysate, small-molecule microarray, lysate, 635/667 nm, primary screen (AID 1149); conditions: COS7 hTOR1A-WT lysate, 635 nm fluorescence, higher = more signal
# Sequence of Torsin-1A (Homo sapiens) (O14656 whole entry, looked up): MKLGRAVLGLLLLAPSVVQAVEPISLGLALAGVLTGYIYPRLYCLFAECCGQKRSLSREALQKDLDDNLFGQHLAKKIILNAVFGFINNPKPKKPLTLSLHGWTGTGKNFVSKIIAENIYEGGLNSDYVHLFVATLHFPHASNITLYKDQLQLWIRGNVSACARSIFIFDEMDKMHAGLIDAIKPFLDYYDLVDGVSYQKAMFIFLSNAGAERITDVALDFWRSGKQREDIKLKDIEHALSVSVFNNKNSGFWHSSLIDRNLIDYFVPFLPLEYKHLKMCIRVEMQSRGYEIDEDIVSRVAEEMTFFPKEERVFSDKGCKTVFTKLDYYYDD
# Torsin-1A (Homo sapiens) [9] = target: Torsin-1A (Homo sapiens) (UniProt O14656); experiment: torsin A mutant lysate binding on microarrays – cell lysate, small-molecule microarray, COS7 lysate, 635/667 nm fluorescence, primary screen (AID 1150); conditions: COS7 hTOR1A mutant lysate, 635 nm fluorescence, higher = more signal;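 further: score pools 667 nm emission and signal to noise measuring lysate protein binding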
# [10] = test system: Sonic hedgehog protein (Shh); experiment: Sonic hedgehog microarray binding compounds – biochemical, small-molecule microarray, 635/667 nm fluorescence, primary screen (AID 1151); conditions: 635 nm fluorescence, higher = more signal;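 further: Shh protein binding to compounds spotted on small-molecule microarray slides; score combines spot fluorescence intensity with signal-to-noise across triplicate slides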
# [11] = optical density shifts of acrAB sulA E. coli – strain DRC41, OD650, 48 h, E. coli filamentation inducer project, primary screen (AID 1152); conditions: higher = more signal, called active from +8 up or from −8 down;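 further: E. coli MC1000 strain DRC41 lacking acrAB efflux pump and sulA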
# [12] = probe aLefty1 binding on compound microarray – biochemical, small-molecule microarray, 635/667 nm fluorescence, primary screen (AID 1153); conditions: higher = more signal;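 further: score merges spot fluorescence with signal-to-noise ratio from the scanned slide images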
# [13] = plasmodial surface anion channel blockers, osmotic lysis – cell-based, P. falciparum Indochina, OD700, 1 h, primary screen (AID 1154); conditions: P. falciparum Indochina infected RBC osmotic lysis, higher = more signal, called active from +8 up or from −8 down
# [14] = plasmodial surface anion channel blockers, osmotic lysis – cell-based, P. falciparum Indochina, OD700, 2 h, primary screen (AID 1155);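 further: lysis reports solute entry through the parasite surface anion channel PSAC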; conditions: P. falciparum Indochina infected erythrocytes, higher = more signal, called active from +8 up or from −8 down
# [15] = changes in parasitized red cell lysis, either direction – P. falciparum Indochina, OD700, 3 h, PSAC antagonist project, primary screen (AID 1156); conditions: P. falciparum-infected erythrocytes, osmotic lysis, higher = more signal, called active from +8 up or from −8 down
# [16] = plasmodial surface anion channel blockers, osmotic lysis – cell-based, P. falciparum Indochina, OD700, 18 h, primary screen (AID 1157); conditions: P. falciparum Indochina infected erythrocytes, osmotic lysis OD700, 18 h; higher = more signal, called active from +8 up or from −8 down
# [17] = S6 kinase pathway phospho-S6 level changes – cell-based, A549, cytoblot, luminescence, serum-stimulated, primary screen (AID 1158); conditions: 5 h, higher = more signal;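 further: serum-stimulated A549 lung adenocarcinoma cells; signal is phosphorylated S6 detected by cytoblot immunostaining with HRP secondary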
# [18] = target: NADPH oxidase 2 (Homo sapiens) (UniProt P04839); experiment: compounds shifting NOX2 Amplex Red fluorescence – cell-based, HEK293-NOX2, PMA-stimulated, NOX inhibitor project, primary screen (AID 1159); conditions: 45 min, higher = more signal, called active from +8 up or from −8 down; further: test concentration not given here
# Sequence of NADPH oxidase 2 (Homo sapiens) (P04839 whole entry, looked up): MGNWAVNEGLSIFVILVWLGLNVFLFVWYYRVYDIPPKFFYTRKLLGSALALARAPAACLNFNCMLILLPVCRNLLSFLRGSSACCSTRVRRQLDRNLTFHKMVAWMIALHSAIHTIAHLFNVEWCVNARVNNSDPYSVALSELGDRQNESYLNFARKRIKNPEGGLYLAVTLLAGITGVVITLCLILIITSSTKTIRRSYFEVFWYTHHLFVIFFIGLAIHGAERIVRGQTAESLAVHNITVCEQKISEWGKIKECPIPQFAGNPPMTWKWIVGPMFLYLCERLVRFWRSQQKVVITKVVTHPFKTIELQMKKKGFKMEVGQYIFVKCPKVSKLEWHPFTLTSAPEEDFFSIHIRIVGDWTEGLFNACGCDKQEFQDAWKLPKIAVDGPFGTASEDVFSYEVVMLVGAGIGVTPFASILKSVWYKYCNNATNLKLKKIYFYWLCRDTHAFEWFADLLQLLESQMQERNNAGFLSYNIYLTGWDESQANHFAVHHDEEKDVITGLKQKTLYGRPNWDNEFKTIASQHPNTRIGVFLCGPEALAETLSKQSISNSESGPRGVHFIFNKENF
# [19] = target: NADPH oxidase 4 (Homo sapiens) (UniProt Q9NPH5); experiment: compounds shifting NOX4 Amplex Red fluorescence – cell-based, HEK293-NOX4, tetracycline-induced, NOX inhibitor project, primary screen (AID 1160); conditions: HEK293-NOX4, Amplex Red H2O2 fluorescence, 45 min; higher = more signal, called active from +8 up or from −8 down
# Sequence of NADPH oxidase 4 (Homo sapiens) (Q9NPH5 whole entry, looked up): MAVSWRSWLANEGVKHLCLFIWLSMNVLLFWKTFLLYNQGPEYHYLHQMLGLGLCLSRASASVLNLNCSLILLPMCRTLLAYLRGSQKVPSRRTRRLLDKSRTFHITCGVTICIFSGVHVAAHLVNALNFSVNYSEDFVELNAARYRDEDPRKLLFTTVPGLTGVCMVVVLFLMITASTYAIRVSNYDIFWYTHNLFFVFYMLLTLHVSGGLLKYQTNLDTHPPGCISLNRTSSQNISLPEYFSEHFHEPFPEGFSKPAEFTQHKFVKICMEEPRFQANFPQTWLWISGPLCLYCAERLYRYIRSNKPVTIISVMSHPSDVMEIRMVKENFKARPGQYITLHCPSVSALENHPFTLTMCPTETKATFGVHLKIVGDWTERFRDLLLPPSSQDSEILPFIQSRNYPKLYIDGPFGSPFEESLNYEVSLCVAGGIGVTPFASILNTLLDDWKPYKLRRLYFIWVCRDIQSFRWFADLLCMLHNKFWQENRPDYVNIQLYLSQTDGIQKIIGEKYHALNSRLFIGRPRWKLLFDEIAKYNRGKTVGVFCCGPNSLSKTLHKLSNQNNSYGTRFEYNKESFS
# [20] = target: NADPH oxidase 5 (Homo sapiens) (UniProt Q96PH1); experiment: compounds shifting NOX5 Amplex Red fluorescence – cell-based, HEK293-NOX5, NOX inhibitor project, primary screen (AID 1161); conditions: HEK293-NOX5, ionomycin, 45 min, higher = more signal
# Sequence of NADPH oxidase 5 (Homo sapiens) (Q96PH1 whole entry, looked up): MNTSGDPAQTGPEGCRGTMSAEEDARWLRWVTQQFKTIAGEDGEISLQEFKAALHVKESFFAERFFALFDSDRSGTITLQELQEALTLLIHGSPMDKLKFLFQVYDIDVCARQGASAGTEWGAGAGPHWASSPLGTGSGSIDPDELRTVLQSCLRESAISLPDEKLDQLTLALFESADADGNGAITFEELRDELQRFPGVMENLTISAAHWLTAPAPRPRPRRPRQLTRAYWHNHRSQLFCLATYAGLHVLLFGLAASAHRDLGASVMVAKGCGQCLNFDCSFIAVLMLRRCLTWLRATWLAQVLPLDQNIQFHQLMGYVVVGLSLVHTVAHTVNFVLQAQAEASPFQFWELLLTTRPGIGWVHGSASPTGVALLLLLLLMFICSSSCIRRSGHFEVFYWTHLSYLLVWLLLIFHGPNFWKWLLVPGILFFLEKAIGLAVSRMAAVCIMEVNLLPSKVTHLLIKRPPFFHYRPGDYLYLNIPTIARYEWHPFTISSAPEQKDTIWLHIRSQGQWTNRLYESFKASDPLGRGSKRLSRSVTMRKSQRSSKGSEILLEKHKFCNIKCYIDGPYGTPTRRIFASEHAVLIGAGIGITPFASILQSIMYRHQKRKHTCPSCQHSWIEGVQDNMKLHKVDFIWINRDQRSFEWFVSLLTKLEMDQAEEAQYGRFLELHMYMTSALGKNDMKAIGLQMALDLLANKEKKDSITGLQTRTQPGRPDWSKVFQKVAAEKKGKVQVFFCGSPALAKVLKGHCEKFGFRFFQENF
SMILES,composite z-score [1],z-score [2],z-score [3],z-score [4],z-score [5],composite z-score [6],composite z-score [7],composite z-score (Torsin-1A (Homo sapiens) [8]),composite z-score (Torsin-1A (Homo sapiens) [9]),composite z-score [10],z-score [11],composite z-score [12],z-score [13],z-score [14],z-score [15],z-score [16],z-score [17],z-score [18],z-score [19],z-score [20]
C=CC[C@@H](O)c1ccc(O)c(F)c1,-0.54 and -0.38,0.504 (inactive) and -1.51 (inactive),-0.222 (inactive),-0.403 (inactive) and 0.0632 (inactive),0.347 (inactive) and -1.46 (inactive),-1.6 and -1.65,-0.327 and -0.157,-1.73 and -0.874,0.565 and -0.383,-0.97 and 0.89,-0.024 (inactive) and 1.7 (inactive),-0.216 and -0.0449,0.92 (inactive) and -0.126 (inactive),0.574 (inactive) and -1.54 (inactive),-0.0619 (inactive) and -1.38 (inactive),0.476 (inactive) and -2.12 (inactive),0.0996 and 0.266,-0.896 (inactive) and -0.237 (inactive),-1.46 (inactive) and 0.42 (inactive),-0.436 and 0.271
C=C[C@@H](OC)[C@H](O)c1ccc(OC)c(O)c1,0.192 and -0.0615,-0.825 (inactive) and 1.07 (inactive),0.729 (inactive),0.441 (inactive) and -0.142 (inactive),0.0793 (inactive) and -1.37 (inactive),-0.964 and -1.77,-0.281 and -0.306,0.059 and -0.285,-0.242 and -0.089,0.439 and -0.117,0.232 (inactive) and 1.81 (inactive),0.235 and -0.328,0.61 (inactive) and -0.257 (inactive),0.436 (inactive) and -1.63 (inactive),-0.28 (inactive) and -1.54 (inactive),0.328 (inactive) and -2.34 (inactive),0.138 and 0.185,-2.35 (inactive) and -2.11 (inactive),-0.998 (inactive) and -1.12 (inactive),-1.51 and -0.778
CC(C)=CCCC(C)=CCON=C1C[C@@H](O)[C@@H](O)[C@@H]2[C@@H]3C(=O)N([C@@H](C)c4ccccc4)C(=O)[C@@H]3CC[C@H]12,0.111,-3.97 (inactive),1.09 (inactive),-0.295 (inactive),-0.323 (inactive),0.0138,-0.233,0.594,0.26,1.18,-0.125 (inactive),-0.0603,11.1 (active),0.362 (inactive),1.3 (inactive),-0.944 (inactive),1.27,-1.06 (inactive),-0.306 (inactive),-4.23
C=CCN(C(=O)C1N(C(C)(C)CO)C(=O)C2C(C(=O)O)C3C=CC21O3)C(C)(C)C (stereo not given),-1.52 and -0.697,-0.037 (inactive) and -0.67 (inactive),1.58 (inactive) and 1.05 (inactive),0.471 (inactive) and 0.996 (inactive),0.0027 (inactive) and -0.21 (inactive),-1.86 and -1.52,-0.271 and -0.302,-3.46 and 0.256,-2.89 and 0.829,-2.51 and -1.85,-0.497 (inactive) and 0.156 (inactive),0.0026 and -0.316,-0.455 (inactive) and -0.501 (inactive),0.222 (inactive) and 0.135 (inactive),-0.67 (inactive) and -0.452 (inactive),0.11 (inactive) and -0.11 (inactive),-0.356 and -0.316,0.849 (inactive) and 0.0709 (inactive),-1.48 (inactive) and -2.38 (inactive),0.103 and -0.476
C[N+](C)(C)CCCCCCNC(=O)[C@H]1C[C@H]2C(=O)N[C@@H](CCCC[N+](C)(C)C)C(=O)N2[C@H]1c1cccc(OCCO)c1,0.138 and 0.215,-0.153 (inactive) and 0.0096 (inactive),-0.454 (inactive) and 0.221 (inactive),-0.532 (inactive) and -1.09 (inactive),0.323 (inactive) and -0.622 (inactive),-0.621 and 0.0935,0.298 and 0.135,0.765 and 1.27,1.11 and 0.354,1.98 and 1.79,1.06 (inactive) and -0.391 (inactive),0.212 and 1.06,3.2 (inactive) and 3.03 (inactive),1.03 (inactive) and 1.07 (inactive),0.0478 (inactive) and -2.4 (inactive),0.448 (inactive) and 0.301 (inactive),-0.0981 and -0.617,-0.142 (inactive) and -0.0849 (inactive),0.566 (inactive) and 0.746 (inactive),0.749 and 0.86
C[N+](C)(C)CCCCNC(=O)[C@H]1C[C@H]2C(=O)N[C@@H](CCCC[N+](C)(C)C)C(=O)N2[C@H]1c1cccc(OCCO)c1,0.949 and 0.646,-0.0036 (inactive) and -0.177 (inactive),-0.281 (inactive) and 0.741 (inactive),-0.667 (inactive) and -0.268 (inactive),-0.393 (inactive) and -0.441 (inactive),-0.853 and -0.0338,-0.025 and 0.0631,-1.08 and 1.03,-0.879 and 2.09,2.21 and 2.31,-0.398 (inactive) and -0.737 (inactive),0.266 and -0.483,1.37 (inactive) and 2.16 (inactive),0.244 (inactive) and 0.944 (inactive),-0.706 (inactive) and 0.0108 (inactive),0.155 (inactive) and 0.23 (inactive),0.2 and -0.314,-0.187 (inactive) and -1.8 (inactive),-0.217 (inactive) and -0.934 (inactive),0.0197 and 0.0552
C=CCN(CCCC)C(=O)C1N(c2ccc(CCO)cc2)C(=O)C2C(C(=O)O)C3C=CC21O3 (stereo not given),-0.612 and -0.135,-0.544 (inactive) and -0.336 (inactive),-0.353 (inactive) and -1.38 (inactive),-0.224 (inactive) and 0.0524 (inactive),-0.153 (inactive) and 0.323 (inactive),-1.29 and -2.12,-0.389 and -0.409,-2.4 and -3.13,-1.86 and -3.82,-1.43 and -2.14,0.516 (inactive) and 1.32 (inactive),-0.103 and 0.778,-0.245 (inactive) and 0.903 (inactive),-0.186 (inactive) and -0.13 (inactive),-0.874 (inactive) and -0.244 (inactive),0.113 (inactive) and -0.183 (inactive),0.799 and -0.202,-0.212 (inactive) and 1.49 (inactive),0.0383 (inactive) and -1.09 (inactive),-0.437 and 0.534
C=CCN(C(=O)C1N(CCCCCCO)C(=O)C2C(C(=O)O)C3C=CC21O3)c1ccc(OC)cc1 (stereo not given),1.04 and -0.561,0.191 (inactive) and 0.252 (inactive),1.51 (inactive),0.0564 (inactive) and 0.724 (inactive),-0.933 (inactive) and -0.173 (inactive),-0.825 and -0.728,-0.0791 and -0.0279,-3.03 and -2.03,-1.75 and -1.28,-1.27 and -1.42,2.17 (inactive) and 0.932 (inactive),0.153 and 0.659,0.12 (inactive) and -0.718 (inactive),-1.31 (inactive) and 0.0039 (inactive),-0.398 (inactive) and -0.196 (inactive),-1.43 (inactive) and -0.157 (inactive),0.441 and -0.173,0.846 (inactive) and 0.381 (inactive),-0.0568 (inactive) and -0.682 (inactive),1.3 and 0.105
CC(CO)N1C(=O)[C@@H]2C3C(=O)OCCC=C[C@H]3OC23C=CCN(c2ccc(Cl)cc2)C(=O)[C@@H]13 (stereo not given in full),-0.396 and -0.34,-0.666 (inactive) and -0.787 (inactive),1.06 (inactive) and 0.664 (inactive),0.187 (inactive) and 0.325 (inactive),-0.613 (inactive) and 0.478 (inactive),-0.9 and 0.152,-0.111 and 0.0541,-1.09 and -1.53,-2.42 and -1.49,-0.359 and 0.829,-0.0529 (inactive) and -0.655 (inactive),-0.142 and 0.422,0.725 (inactive) and 3.92 (inactive),1.02 (inactive) and 0.352 (inactive),0.741 (inactive) and 0.968 (inactive),0.817 (inactive) and 0.0372 (inactive),-0.7 and -0.574,1.59 (inactive) and 1.47 (inactive),1.03 (inactive) and 1.11 (inactive),2.46 and 2.5
C=CCN1C(=O)[C@]2(O[C@H](CCn3cc(CCO)nn3)[C@@H]([Si](C)(C)c3ccc(OC)cc3)[C@@H]2C)c2cc(N3C(=O)c4cccc5cccc3c45)ccc21,0.684 and 0.279,-8.04 (active) and -7.97 (inactive),-0.475 (inactive) and -0.111 (inactive),29.7 (active) and 37.9 (active),-4.15 (inactive) and -3.89 (inactive),0.377 and 0.732,-0.0719 and -0.0986,0.317 and 0.0769,0.398 and 0.254,1.21 and 1.38,0.833 (inactive) and -0.342 (inactive),-0.0536 and 0.188,24.1 (active),9.07 (active) and 8.54 (active),-0.152 (inactive) and -1.17 (inactive),2.04 (inactive) and 1.7 (inactive),1.04 and 0.347,0.823 (inactive) and 1.03 (inactive),0.265 (inactive) and 0.624 (inactive),-0.371 and -0.152
